Whole data set: some 68,000 sequences, median “fluorescence intensity (a.u.)” near 9,100, cut for the highest 2% near 16,000. This excerpt belongs to a sample that is enriched for the highest values.

Sequence of OsWRKY34 (Q0JBA9 entry or part of it): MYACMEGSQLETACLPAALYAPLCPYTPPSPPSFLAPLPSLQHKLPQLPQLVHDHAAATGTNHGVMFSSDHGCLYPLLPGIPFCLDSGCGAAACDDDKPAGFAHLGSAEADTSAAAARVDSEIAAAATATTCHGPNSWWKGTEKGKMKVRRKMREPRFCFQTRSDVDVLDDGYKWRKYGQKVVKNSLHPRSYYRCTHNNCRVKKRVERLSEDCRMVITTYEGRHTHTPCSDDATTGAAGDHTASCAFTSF

The experiment has as its target OsWRKY34 (Oryza sativa, UniProt Q0JBA9 1-250). As to the kind of experiment: protein-binding microarray (RPBM); PBS, 2% BSA, 51.3 ng/ul salmon testes DNA, 50 uM zinc acetate, 200 nM TF, 25 C, 1 h; high values mean tight binding. The conditions noted are these: protein: recombinant; tags: N-terminal polyhistidine and DsRed monomer fusion (pET32a); label: CyDye5-dUTP incorporated in the synthesized complementary strand; 3' TTTTT single-stranded linker to array surface; dsDNA, one strand shown. The method, boiled down: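 Per-feature fluorescence intensity (arbitrary units), read on an Axon 4000B scanner, is the binding signal. Transcription factors carrying an N-terminal polyhistidine tag and DsRed fusion were expressed in E. coli BL21-CodonPlus and purified on Ni–NTA. A custom Agilent array, made double-stranded by primer extension with Cy5-dUTP and blocked with 2% BSA, was incubated with 200 nM protein in PBS, 2% BSA, salmon testes DNA and 50 µM zinc acetate at 25 °C for 1 h and then washed.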
In the case of “AGGTGGTTGGTGAGGTTTGCTTTGCACGATCGAGTGAGGACGGAGTCACCTAGTGCAG”, the binding signal is 10500 fluorescence intensity (a.u.). The value for “AAGCGGTACCATGGGCGGGAGGGTATTTCTGTCCTTTTGTCGGAGTCACCTAGTGCAG” was 17600 fluorescence intensity (a.u.). The value for “AATTTTCTTAAAATTTGAGGTTTAGTTTGACTTTCTTTTTCGGAGTCACCTAGTGCAG” was 9400 fluorescence intensity (a.u.). The value for “CATCTCCTCCGTTTTCCGCGCACATGTTTTTTAAACTGCTCGGAGTCACCTAGTGCAG” was 10400 fluorescence intensity (a.u.). Turning to “ACCGATGACTTTTGGCAAAACTTACAGTAAAACTGCTTATCGGAGTCACCTAGTGCAG”, the binding signal is 8850 fluorescence intensity (a.u.). In the case of “AAACCCACCCACCCAGCGCTTCTTCTTTCCTTTCTTTATTCGGAGTCACCTAGTGCAG” it was 12900 fluorescence intensity (a.u.). The value for “CAGGAGGGGTGGGTTGTTGTTCGGTGGTGTGGACCCGTGCCGGAGTCACCTAGTGCAG” was 17700 fluorescence intensity (a.u.); that for “CTGGGGTTAGTTCTATGGATATTTGCTACTCCTGTTGATACGGAGTCACCTAGTGCAG” was 8220 fluorescence intensity (a.u.).

Consider “GCACTACCTTCACCATTTTTTTTGATTTTTTTCTTTTTTTCGGAGTCACCTAGTGCAG”, for which the binding signal is 8270 fluorescence intensity (a.u.). The value for “CATGTGCTAAAAAGTCAACGGTATCAAACATTTTTAAACGCGGAGTCACCTAGTGCAG” was 15800 fluorescence intensity (a.u.); that for “ATTGTCTTGGCTGCTGTCTTTATAGTATTCACTCATCTGCCGGAGTCACCTAGTGCAG” was 18500 fluorescence intensity (a.u.). In the case of “GGAGGGGCGGGGTGGCGCGGCGAGGCCGGCGACAAGGCCGCGGAGTCACCTAGTGCAG” it was 9130 fluorescence intensity (a.u.); in that of “CGGGAGAGGGAGGTGATGATGGGGCGGCGGAGGATTGGAGCGGAGTCACCTAGTGCAG”, 8130 fluorescence intensity (a.u.). In the case of “CATCTGCACGCATATATATCTGTAAACTCAGCGCGTTTTTCGGAGTCACCTAGTGCAG” it was 8100 fluorescence intensity (a.u.); in that of “TGGAGCTGGTTTTTGGGTGGTGTTTTCTCTGTGATCGTGGCGGAGTCACCTAGTGCAG”, 9760 fluorescence intensity (a.u.); in that of “TCCTATGCCTGCAGCCTGTATCAAAAAATTTTCACAATGTCGGAGTCACCTAGTGCAG”, 8480 fluorescence intensity (a.u.). For “TAGCTCGTCTACTCCTAGCTCTCTCGTCCAATCCGGCCGGCGGAGTCACCTAGTGCAG”, the binding signal is 8680 fluorescence intensity (a.u.). In the case of “GTTGTCTAGTGCTTGCTATTCTTCTACTAGTAGTATTATACGGAGTCACCTAGTGCAG” it was 9570 fluorescence intensity (a.u.); in that of “GAGGGCAAGGGCGGCGGGTCTAACACAACACAATAAGAGTCGGAGTCACCTAGTGCAG”, 9470 fluorescence intensity (a.u.). The value for “ATTTGATACTTCTCTCGCCTTTCTTTATTATTCTCCCGCTCGGAGTCACCTAGTGCAG” was 8420 fluorescence intensity (a.u.); that for “ATTTCTTTTTGTTGTGTTATCGTGTTGTTTCGTCACTAGTCGGAGTCACCTAGTGCAG” was 19600 fluorescence intensity (a.u.). The value for “CAAACGTTGGAAAAAAGTCAACGGCGTCATATATTTTAATCGGAGTCACCTAGTGCAG” was 15800 fluorescence intensity (a.u.); that for “TATGGACTGTTTTGTTTTGTTCCCCTAGCTAGAATTATTCCGGAGTCACCTAGTGCAG” was 9880 fluorescence intensity (a.u.); that for “CCCCACCGCCCACCGCCCACCGCCCACCCACCTCCGCACCCGGAGTCACCTAGTGCAG” was 11600 fluorescence intensity (a.u.). For the sequence “TTTTGTCCTTCAACCTGTTGAAGTTGTTTTCAGTTGTTCACGGAGTCACCTAGTGCAG”, the binding signal is 11600 fluorescence intensity (a.u.).

Regarding “CGCCGCCGCCCTCACCCTCGCCGCCGCGCATCCCGCGGTCCGGAGTCACCTAGTGCAG”, the binding signal is 8120 fluorescence intensity (a.u.). In the case of “GATCATCTGGTGGTGTGTTCTACGGGTTGCAGCTTCTTTCCGGAGTCACCTAGTGCAG” it was 10600 fluorescence intensity (a.u.). Turning to “CCTTCGCTCGCCACGTGGCAGCCGCTAGTCCTTATCGCCGCGGAGTCACCTAGTGCAG”, the binding signal is 10300 fluorescence intensity (a.u.). In the case of “TTGGGTTGGGTTGGTGAGGTGGGGAGATGGTTTGGTGAGGCGGAGTCACCTAGTGCAG” it was 17300 fluorescence intensity (a.u.); in that of “CCTGTTGCTGCTCTGTGCCTCTGCTCTGCTCCTTGACTTCCGGAGTCACCTAGTGCAG”, 11300 fluorescence intensity (a.u.); in that of “CCTCGGCTCCCATCCACTACCGTTTGCTACTCCGGCGCCGCGGAGTCACCTAGTGCAG”, 10600 fluorescence intensity (a.u.). The value for “TTTCTCCGTCGTCTTCCTCTACTGGTTCTATGTCTTCTCACGGAGTCACCTAGTGCAG” was 18800 fluorescence intensity (a.u.); that for “ACCTCAACAAAAGCTTTGTAGTAGCTCTTAATTGTTGGGTCGGAGTCACCTAGTGCAG” was 8220 fluorescence intensity (a.u.). The value for “GGCGTTGGTCACCTCCCGTGAGTCGTCCTCTATTCCTCTTCGGAGTCACCTAGTGCAG” was 11100 fluorescence intensity (a.u.); that for “CTGTTACTTCACAGTTATTTTTGTTGGGTGGGGACGTGGGCGGAGTCACCTAGTGCAG” was 12600 fluorescence intensity (a.u.). “GTCCTTAACGACGTCGTTGACTTTTCACATAACATTATACCGGAGTCACCTAGTGCAG”: the binding signal is 17300 fluorescence intensity (a.u.). In the case of “TAAGACGAATGGTCAAACATGTAAGAAAAAGTCAACGGTACGGAGTCACCTAGTGCAG” it was 12900 fluorescence intensity (a.u.). In the case of “GGGCTGGAGATGGAGATGGAGATGGAGATGGAGGGTGGGTCGGAGTCACCTAGTGCAG”, the binding signal was 8660 fluorescence intensity (a.u.). Consider “CACATCAAATTTATTTTCTCCCAAAATGAGGCGCGCAACACGGAGTCACCTAGTGCAG”, for which the binding signal is 8670 fluorescence intensity (a.u.). “CTCGCGCGCCCCGCCCGTTTCGCCTCGGCCGCCTCCTCCACGGAGTCACCTAGTGCAG”: the binding signal is 8480 fluorescence intensity (a.u.). Turning to “TGGGTTTGTGGGTTATGTTTCGGTGCGTGCCGATAGTATACGGAGTCACCTAGTGCAG”, the binding signal is 14300 fluorescence intensity (a.u.). In the case of “CATCTATGACCCATTTTTTTTTATTTGACTGATACCCATCCGGAGTCACCTAGTGCAG” it was 9760 fluorescence intensity (a.u.); in that of “GCGGGACTTGCAGATCCGAGCGGGCGGGGCGGGGCGGGTTCGGAGTCACCTAGTGCAG”, 22000 fluorescence intensity (a.u.); in that of “CCCTCCGTTTCAAAATGTTTGACACCGTTGACTTTTTAGCCGGAGTCACCTAGTGCAG”, 28700 fluorescence intensity (a.u.). In the case of “GCTAGATTGGATAAGGAGGGGAGGAGGGTGGAGGGGAGGGCGGAGTCACCTAGTGCAG”, the binding signal was 22700 fluorescence intensity (a.u.). Regarding “ACACTTTGATCCCGATCGATGGCGCCATCCACTAATTGATCGGAGTCACCTAGTGCAG”, the binding signal is 10700 fluorescence intensity (a.u.). On to “GCCATCCTCCGCGACGCACATCGTCCGTCCCACCACGATGCGGAGTCACCTAGTGCAG”, for which the binding signal was 10400 fluorescence intensity (a.u.). In the case of “TGAAGAGGTGAGTGTTTTAGGGTTTTGGTTGGGGTTTTGACGGAGTCACCTAGTGCAG” it was 14600 fluorescence intensity (a.u.); in that of “ACGGCGAGACGGTTTGCGGCGGCGGCGGTGGGGTTGGGATCGGAGTCACCTAGTGCAG”, 10600 fluorescence intensity (a.u.); in that of “ATCAGCCTCATGCCCTTGTAGTCCATCGATCTGTCAGATCCGGAGTCACCTAGTGCAG”, 13300 fluorescence intensity (a.u.). In the case of “AGGCCATCATCACTTTAGTCTTATTTTCGTCACCATCATCCGGAGTCACCTAGTGCAG” it was 10300 fluorescence intensity (a.u.); in that of “GGTCCCGTTCCGATCCTCACTCGGTCACTCATCTTTCCTTCGGAGTCACCTAGTGCAG”, 8730 fluorescence intensity (a.u.); in that of “TTGACTTTTTTAAACATGTTTAACTGTTCGTCTTATTAAACGGAGTCACCTAGTGCAG”, 8820 fluorescence intensity (a.u.). The value for “AACTTTTTGATATACGCTCGATCATTCATCTTATTGAATACGGAGTCACCTAGTGCAG” was 8030 fluorescence intensity (a.u.); that for “CAACACATCTCTTGCATTTTTTTTTCTTTGCATTCTCATTCGGAGTCACCTAGTGCAG” was 8200 fluorescence intensity (a.u.). In the case of “GGGTATAAAGTCACTCTATTCGTTCTCACCGTTTTTTCGGCGGAGTCACCTAGTGCAG”, the binding signal is 8150 fluorescence intensity (a.u.). In the case of “GGGTACAGGGGTGGGGACTTGGGTGTGTTGTGGTGGTTACCGGAGTCACCTAGTGCAG” it was 12400 fluorescence intensity (a.u.); in that of “CCCACCGTTTCCAAATGTTTGACGCCGTTGACTTTTTATCCGGAGTCACCTAGTGCAG”, 31900 fluorescence intensity (a.u.). In the case of “GACGCCGTTGATTTTTTCTCACATGTTTGACCATTCGTCTCGGAGTCACCTAGTGCAG”, the binding signal is 18000 fluorescence intensity (a.u.).
